Source: PubChem BioAssay (several laboratories)
MITF TRPM1 inh: inhibitors of MITF-dependent TRPM1 promoter reporter, primary screen, cell-based, SK-MEL-5, single point, luciferase; SK-MEL-5 TRPM1 promoter luciferase, 24 h; inhibition, % at 12.5 µM; 0.83% of 330,000 active; AID 488899, 2010;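 active = mean inhibition across replicates of 60% or more, whatever share of single replicates reaches that level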
Peg3 prom inh: Peg3 promoter-driven luciferase inhibitors, primary screen, cell-based, HeLa, luciferase luminescence. HeLa PEG-Prom luciferase reporter, overnight. 1.7% of 360,000 active. inhibition, % at 20 µM;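 active = inhibition of at least 50% at 20 µM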
KKLEB cytotox: cytotoxicity in KKLEB CF airway cells, primary screen, cytotoxicity control for CF NF-kB inhibitor project, cell-based, uHTS, fluorescence assay plates; KKLEB CF airway cells viability, ATPlite luminescence, overnight; stronger effect = lower value; cells stimulated with P. aeruginosa culture filtrate; activity change (cytotoxicity), % at 5 µM; 0.36% of 360,000 active; AID 602141, 2011;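 active = corrected activity change at or below -50% at 5 µM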
HIF-2a inh: HIF-2a reporter inhibitors, primary screen, luminescence, 786-0 RCC cells; 786-0 RCC cells HIF-2a reporter, luciferase luminescence, overnight; inhibition, % at 18.8 µM; 0.72% of 360,000 active;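 active = inhibition of the luminescence signal of 40% or more relative to plate controls, in a single-dose primary screen at 18.75 µM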
Shn3 inh set2: reduction of Shn3 3'UTR firefly luciferase signal, primary screen, Schnurri-3 inhibitor project, cell-based, Clone20 osteoblasts, set 2. 0.52% of 360,000 active. Clone20 osteoblast Shn3 3'UTR firefly luciferase, 24 h. inhibition, % at 12.5 µM;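 active = mean inhibition of at least 75% with every replicate also reaching 75%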;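 also: 0% = median of neutral control wells and 100% = pilot-screen positive control compound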
CF NFkB inh: inhibitors of PAF-induced NF-kB signaling, primary screen, cell-based, GFP fluorescence, uHTS. KKLEB NF-kB-GFP reporter, GFP fluorescence overnight. inhibition, % at 5 µM. 0.86% of 360,000 active;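 active = at least 50% inhibition at 5 µM, scaled per plate between neutral and stimulator controls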;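 also: PAF is a Pseudomonas aeruginosa culture filtrate used as stimulus; plate controls were PAF-stimulated DMSO wells for no effect and unstimulated DMSO wells for full effect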
Mdm2-MdmX confirm: retested Mdm2-MdmX interaction blockers, confirmation, cell-based, luminescence, single concentration, set 2 | shares compounds with HIF-2a inh | SaOS-2 split-luciferase Mdm2/MdmX complementation | inhibition, % at 8 µM | 99% of 740 active;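 active = mean inhibition of the luminescence signal across two replicates at or above 26 percent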
HIF-2a conf: HIF-2a reporter inhibitor retest, confirmation, luminescence, 786-0 RCC cells; shares compounds with HIF-2a inh; HIF-2a luciferase reporter luminescence, overnight; inhibition, % at 18.8 µM; 56% of 1,800 active;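 active = mean inhibition across four replicates of at least 40 percent at the single tested concentration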
HIF-1a cs: HIF-1a luciferase reporter signal reduction – MiaPaCa-2 cells, single concentration, counter-screen for HIF-2a inhibitor project, confirmation; AID 651589, 2012; inhibition, % at 18.8 µM; 72% of 1,800 active; MiaPaCa-2 HIF-1a luciferase reporter, desferoxamine, overnight; shares compounds with HIF-2a inh;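 active = mean inhibition of the reporter signal across four replicates at the single tested dose of 50% or more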
Starred values were filed as active, the others as inactive; ? = inconclusive; nt = no result given. Shown are actives, neighbours in structure and some others; about 2.8% of the full set was active somewhere.

SMILES	MITF TRPM1 inh	Peg3 prom inh	KKLEB cytotox	HIF-2a inh	Shn3 inh set2	CF NFkB inh	HIF-2a conf	HIF-1a cs	others
Cc1c(Cl)cccc1-c1ccc(CNCc2ccccn2)o1	7	-76	-1	-98	-8	0	nt	nt
COc1ccc(-c2cc3c(=O)n(CC(=O)NCCN4CCCC4)nc(C)n3n2)cc1	-7	-27	-27	-19	-16	2	nt	nt
CC(C)C(N)c1csc(NC(=O)Nc2ccccc2C(C)(C)C)n1 (stereo not drawn)	nt	9	-24	2	5	25	nt	nt
CCCC(=O)N1CCN(c2ccc(NC(=O)c3ccc([N+](=O)[O-])o3)cc2)CC1	89*	100*	-63*	94*	44	90*	64*	97*
Cc1ccc(S(=O)(=O)Nc2csc(C)c2C(=O)O)cc1	10	nt	nt	nt	nt	nt	nt	nt
COC(=O)[C@@]1(Cc2ccccc2)[C@H]2C(=O)N(Cc3ccccc3)C(=O)[C@H]2[C@H]2CN=C(SCc3ccc(Cl)cc3)N21	4	0	-9	17	18	9	nt	nt	Mdm2-MdmX confirm=103*
CC1=CC(C)(C)Nc2ccc(OC(=O)CN3C(=O)c4cccc5cccc(c45)C3=O)cc21	22	-23	5	74*	31	-5	89*	72*
O=C(O)c1cccc(CSc2nnc(-c3ccc(Cl)cc3)o2)c1	12	-40	5	70*	21	-9	80*	26
Cc1ccc(NC(=O)C(=Cc2ccc(C(=O)O)cc2)C(=O)Nc2ccc(C)cc2C)c(C)c1	49	95*	-58*	85*	?	14	92*	104*	Mdm2-MdmX confirm=102*
O=C(NC(=S)N1CCN(C/C=C/c2ccccc2)CC1)c1ccc(Cl)nc1	-3	16	3	9	35	-13	nt	nt
O=C(CN1CCCc2ccccc21)N/N=C/c1c(O)ccc2ccccc12	13	-23	-3	-30	69	5	nt	nt	Mdm2-MdmX confirm=97*
O=C(CN1C(=O)NC2(CCCC2)C1=O)N1CCN(S(=O)(=O)c2ccccc2[N+](=O)[O-])CC1	3	-2	2	-4	9	2	nt	nt
CNC(=O)c1nnsc1S(=O)(=O)c1ccc(Cl)cc1	85*	106*	-92*	65*	99*	90*	74*	50*	Mdm2-MdmX confirm=104*
CCN(Cc1ccccc1)c1ccc(/C=N/N=C(N)N)cc1	64*	108*	-18	93*	83	35	3	108*	Mdm2-MdmX confirm=103*
CC(C)C1C(c2ccccc2)N(C)C(c2ccccc2)CC1(O)c1ccccc1 (stereo not drawn)	-10	34	-3	53*	-4	17	2	29
CCN(CC)S(=O)(=O)c1cc(NC(=O)Cn2ncc(Cl)c(Cl)c2=O)ccc1C	85*	101*	-66*	97*	16	89*	48*	104*	Mdm2-MdmX confirm=103*
O=c1cc(C(F)(F)F)[nH]c2ccc(OC(F)(F)F)cc12	nt	38	-4	-15	6	26	nt	nt
O=C(Nc1ccc(Cl)cc1)NN1CC(=O)N(c2cccc(C(F)(F)F)c2)CC1=O	5	7	4	23	-48	24	nt	nt
CCOc1ccc2nc(Nc3nc(CSc4nnnn4-c4ccccc4)cc(=O)[nH]3)nc(C)c2c1	5	-19	-10	10	19	14	nt	nt
COCCN(C(=O)COC(=O)CCOc1cccc(C)c1)c1c(N)n(Cc2ccccc2)c(=O)[nH]c1=O	-2	13	4	12	-5	0	nt	nt
